Laboratory results as given in PubChem BioAssay (NCI).
The panel holds about 79,000 compounds, 15% with a hit somewhere; the sample as a whole holds those more often. Cut-off read from the data, not from the text of the source: active = growth inhibition above about 70%; inactive = the rest.

Columns and labels:
[1] = NCI Yeast Anticancer Drug Screen. Data for the rad50 strain (AID 155);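 note: 0% = growth of vehicle-only cultures of the same strain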; conditions: S. cerevisiae rad50 strain growth inhibition; at 50.0 µM; hits give high values
Procedure, shortened: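 Vehicle-treated cultures provide the reference for the growth inhibition reported for compound-exposed, repair-deficient yeast.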

[2] = NCI Yeast Anticancer Drug Screen. Data for the mec2-1 strain (AID 157); conditions: S. cerevisiae mec2-1 strain, at 50.0 µM, hits give high values
Procedure, shortened: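 Test agents were screened against the mec2-1 yeast strain, with defined DNA repair or cell cycle alteration. Growth was scored as inhibition against vehicle-only controls.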

[3] = NCI Yeast Anticancer Drug Screen. Data for the sgs1 mgt1 strain (AID 161);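 note: 0% = growth of cultures given vehicle only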; conditions: S. cerevisiae sgs1 mgt1 strain, at 50.0 µM, hits give high values
Procedure, shortened: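 Inhibition of yeast growth, normalised to vehicle-treated controls, is reported for a strain bearing genetic alterations in DNA damage repair.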

[4] = NCI Yeast Anticancer Drug Screen. Data for the cln2 rad14 strain (AID 165);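 note: 0% = growth equal to vehicle treated cultures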; conditions: S. cerevisiae cln2 rad14 strain, at 50.0 µM, hits give high values
Procedure, shortened: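 Growth of compound-exposed yeast (cln2 rad14 genotype) measured and expressed as inhibition relative to vehicle.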

[5] = NCI Yeast Anticancer Drug Screen. Data for the bub3 strain (AID 167); conditions: S. cerevisiae bub3 mutant strain, at 50.0 µM, hits give high values
Procedure, shortened: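 Mutant yeast screening strain plus compound; vehicle-treated cultures serve as the 0% inhibition reference.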

[6] = NCI Yeast Anticancer Drug Screen. Data for the mlh1 rad18 strain (AID 175); conditions: S. cerevisiae mlh1 rad18 strain growth inhibition; at 50.0 µM; hits give high values
Procedure, shortened: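 In this whole-cell yeast screen, a strain with altered DNA damage repair is challenged with compound, and its growth is measured against matched vehicle-treated controls.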

Measured: growth inhibition

N#CCC(=O)N/N=C\C(O)C(O)C(O)C(O)CO (stereo not given)
inactive: [1] 0.1% | [2] 2.6% | [3] -10.8% | [4] -1.45% | [5] 4.5% | [6] 11.1%

CC(=O)/C(N=Nc1ccccc1SCCC#N)=C(\C)O
inactive: [1] 12.2% | [2] -2.55% | [3] -8.1% | [4] -28.6% | [5] 9.15% | [6] 1.5%

O=c1[nH]c(=S)c2ncn(C3OC(CO)C(O)C3O)c2[nH]1 (stereo not given)
inactive: [1] -0.5% | [2] -13.7% | [3] -11.1% | [4] 4.4% | [5] -1.1% | [6] 11.8%

Cc1cc(C)c(C2=[N+]([O-])ON3CCc4ccccc4C23)c(C)c1 (stereo not given)
inactive: [1] 1.5% | [2] -7.7% | [3] -3.05% | [4] 4.5% | [5] -5.3% | [6] -3.2%

CCCCOc1ccc(CCOC(C)=O)cc1
inactive: [1] 6.5% | [2] -14.4% | [3] 1.7% | [4] -25.3% | [5] -15% | [6] -20.8%

C1CCCCC2(CCCCCCCCC3(CCC1)OCCO3)OCCO2
inactive: [1] -2% | [2] -21.2% | [3] -8.5% | [4] 25.6% | [5] 1.1% | [6] -5.25%

CSc1nc(NC2OCC(OC(C)=O)C(OC(C)=O)C2OC(C)=O)c(N=CC=Nc2c(NC3OCC(OC(C)=O)C(OC(C)=O)C3OC(C)=O)nc(SC)n(C)c2=O)c(=O)n1C (stereo not given)
inactive: [1] -4.3% | [2] -4.85% | [3] -19.8% | [4] -16.3% | [5] 7.95% | [6] 12.4%

NC1CCC(P(=O)(O)O)CC1 (stereo not given)
inactive: [1] -0.35% | [2] 3.45% | [3] -4.75% | [4] -9.65% | [5] -6.2% | [6] -5.1%

O=P(O)(O)OC1C(OP(=O)(O)O)C(OP(=O)(O)O)C(OP(=O)(O)O)C(OP(=O)(O)O)C1OP(=O)(O)O.[Zn+2] (stereo not given)
inactive: [1] -24.7% | [2] -4.8% | [3] -16.6% | [4] 9.6% | [5] -23% | [6] -6.2%

Cc1nnc(-c2ccccc2)s1
inactive: [1] 15.1% | [2] 12.3% | [3] -3.2% | [4] 12.1% | [5] -10.6% | [6] -7.45%

Cc1c(C(=N)N)oc2ccccc12
inactive: [1] 6.3% | [2] 0.05% | [3] 0.4% | [4] -31.5% | [5] -4.15% | [6] 3.95%

O=C(Oc1ccc(C(=O)c2ccc(C(=O)c3ccc(OC(=O)c4cccc(Br)c4)cc3)cc2)cc1)c1cccc(Br)c1
inactive: [1] 11.2% | [2] 7.15% | [3] -10.7% | [4] -2.35% | [5] 2.65% | [6] 2.15%

CC(C)(N)CNCC(C)(C)N
inactive: [1] 6.9% | [2] -3.65% | [3] -0.2% | [4] -5.8% | [5] -0.45% | [6] -2.1%

c1ccc(C(Sc2ncnc3nc[nH]c23)c2ccccc2)cc1
inactive: [1] 15% | [2] 13.2% | [3] -3.85% | [4] -22.5% | [5] 18.1% | [6] 0.1%

O=C(CN(Cc1ccccc1)Cc1ccccc1)C(O)C1OC(c2ccccc2)OCC1O (stereo not given)
inactive: [1] 1.45% | [2] -5.55% | [3] -2.3% | [4] -4.5% | [5] -1.65% | [6] -4.1%

CC(C)(c1ccccc1)C(C)(C)c1nc(-c2ccccc2)cc(-c2ccccc2)n1
inactive: [1] -23.4% | [2] 4.95% | [3] -4.65% | [4] -95% | [5] -0.95% | [6] -11.8%

Cc1cccc2c1sc1c(C)cc(C(=O)CCC(=O)O)cc12
inactive: [1] 9% | [2] 11.2% | [3] 5.3% | [4] 3.4% | [5] 20.4% | [6] 25.4%

Cc1ccc(C(=O)c2sc(Nc3cccc(C(F)(F)F)c3)c(C#N)c2N)c(C)c1
inactive: [1] 16.8% | [2] 3.35% | [3] 5.9% | [4] 11.2% | [5] 3.05% | [6] -12.6%

O=C1c2ccccc2C(=O)c2[nH]ncc21
inactive: [1] 18.4% | [2] 13.8% | [3] -3.25% | [4] -61.6% | [5] 10.1% | [6] -1.8%

O=[N+]([O-])/C(Cl)=C(/C(Cl)=C(Cl)Cl)N1CCOCC1
inactive: [1] 5.55% | [2] 4.8% | [3] 44% | [4] 6.35% | [5] 23.9% | [6] 11.7%
